# Among all 1,200 compounds or so, about 65 (5%) were called active.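 Rule for the calls: active = at either tested dose, response and 90th-percentile vesicle-stain brightness of CD8 cells under set limits and under 9% cells vesicle-bound; inactive = the rest.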 What follows is part of a selection rich in actives, with near analogues and random picks from the rest.
# Test: modulators of CD8 T cell-vesicle binding, confirmation, cherry-picked primary hits, two concentrations (AID 2810);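 note: lower values mean blocking of vesicle binding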;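 for percent response (vesicle binding): ratio of mean FL2 vesicle stain of CD8+ cells to that row's control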
# Details: 2C CD8+ T cell-vesicle binding, flow cytometry; for double positive events: CD8+/vesicle+ events
# [1] = at 15.4 µM, stronger effect = lower value
SMILES,double positive events (at 7.7 µM) [%],double positive events [1] [%],percent response (vesicle binding) [1],"percent response (vesicle binding) (response, at 7.7 µM) [%]"
CN(C)S(=O)(=O)c1cccc(-n2sc3ccccc3c2=O)c1,4.4,2.1,52.8% (active),173
CC1CC(C)(C)NC(=S)N1CC(=O)NCc1ccccc1Cl (centres undefined),8.8,18.9,506% (inactive),79.3
COc1ccc(CNC(=O)COC(=O)CCN2C(=O)C3CC=CCC3C2=O)cc1OC (centres undefined),41.8,29.1,307% (inactive),239
Cc1cccc(OCC(=O)NC(Cc2ccccc2)C(=O)O)c1 (centres undefined),7.7,11.5,295% (inactive),136
COc1ccc(F)c(CN2CCC(n3nccc3NC(=O)C3CCOC3)CC2)c1 (centres undefined),29.1,10.9,235% (inactive),538
CN(CCCC(=O)N1CCN(c2ncccn2)CC1)S(=O)(=O)c1ccc(F)cc1,7,13.1,151% (inactive),122
Cc1ccc(S(=O)(=O)N2CCN(CCOc3c(Cl)cccc3Cl)CC2)cc1C,28.4,18.9,334% (inactive),140
CCOC(=O)C1(CC2CCCCO2)CCN(S(=O)(=O)c2ccc(C)s2)CC1 (centres undefined),17.8,18.7,122% (inactive),196
Cc1ccc(C(=O)NCc2ccco2)o1,10.5,20.1,586% (inactive),368
CN(CC(=O)Nc1cccc(F)c1)C(=O)c1ccc(S(=O)(=O)N2CCCC2)cc1,28.6,10.5,176% (inactive),275
Cc1cccc(C(=O)OCC(=O)NN2C(=O)NC3(CCC(C)CC3)C2=O)c1O (centres undefined),19.9,5.2,35.3% (active),181
CC(=O)NN1C(=O)c2ccccc2NC1c1ccco1 (centres undefined),23,11.1,280% (inactive),361
CC(=O)COc1ccc2c(-c3ccccc3)cc(=O)oc2c1,10.8,8.7,123% (inactive),165
CN1CCN(c2oc(-c3ccc([N+](=O)[O-])cc3)nc2C#N)CC1,8.5,9.4,143% (inactive),149
COc1ccc([C@H]2CC(=O)C=C(c3ccc4c5c(cccc35)CC4)C2)cc1,6.5,29.8,626% (inactive),271
O=C(NCC1CCCO1)C(=O)NCC(c1ccco1)N1CCN(c2ccc(F)cc2)CC1 (centres undefined),35.6,10.4,199% (inactive),266
O=C(Nc1nc2ccccc2[nH]1)c1ccccc1[N+](=O)[O-],21,27.8,316% (inactive),383
Cc1cccc(C(=O)OCC(=O)Nc2c(C)n(C)n(-c3ccccc3)c2=O)c1,11,26.9,392% (inactive),320
O=C(Nc1ccccc1)N1CCc2c([nH]c3ccccc23)C1C(F)(F)F (centres undefined),14,38.4,145% (inactive),187
Cc1ccc(CSc2ccc(S(=O)(=O)N3CCCC3)cn2)cc1,8.3,18,92.4% (inactive),237
Cc1cccc(C(=O)OCC(=O)Nc2ccc3c(c2)OCCO3)c1O,10.2,29.9,717% (inactive),113

SMILES,double positive events (at 7.7 µM) [%],double positive events [1] [%],percent response (vesicle binding) [1],"percent response (vesicle binding) (response, at 7.7 µM) [%]"
CCCCCC(=O)N[C@@H](c1ccccc1)[C@@H](O)C(=O)O[C@H]1C[C@@]2(O)[C@@H](OC(=O)c3ccccc3)C3[C@](C)(C(=O)[C@H](OC(C)=O)C(=C1C)C2(C)C)[C@@H](O)C[C@H]1OC[C@@]31OC(C)=O (some centres undefined),16.4,12,252% (inactive),302
CCC1(C)NC(=O)N(CC(=O)N2N=C(c3ccccc3)CC2c2ccc(OC)cc2)C1=O (centres undefined),9.6,30.9,413% (inactive),134
Cc1ccc2oc(=O)c(/C=C(\O)c3sc(C)nc3C)nc2c1,17.5,0.7,16.1% (active),163
Cc1cc(C(=O)NCc2cc(C(=O)O)oc2C)c(C)o1,29.4,14.9,86.2% (inactive),224
CCN(Cc1ccccc1)C(=O)c1ccc(C)c(S(=O)(=O)N2CCCCC2)c1,11.9,30.2,197% (inactive),111
COc1ccc(NC(=S)N2CCN(c3ncccn3)CC2)c(OC)c1,30.6,14.7,195% (inactive),246
Cc1ccc(CN2CC(=O)N3[C@H]4c5cc(C)ccc5OC[C@@H]4[C@H](c4ccccc4)[C@]3(C)C2=O)cc1,8.3,11.2,109% (inactive),231
COc1ccc(C(=O)OCC(=O)NC(=O)NC2CCCC2)c(O)c1,13.7,9.4,148% (inactive),254
O=C(c1c[nH]c2ccccc12)N1CCN(Cc2ccccc2)CC1,13.7,10.6,47.9% (inactive),181
COC(=O)CN1C(=S)N(C)C(=O)C1CC(=O)Nc1ccccc1 (centres undefined),18.9,12.8,120% (inactive),896
CCOc1ccc(/C(O)=C2/C(=O)C(=O)N(CCN(CC)CC)C2c2cccs2)cc1 (centres undefined),17.2,26.6,300% (inactive),187
O=C(CCc1ccccc1)N1CCN(CCO)CC1,35.8,14.4,151% (inactive),239
O=C(O)C1CCC(Cn2c(SCc3cc(=O)n4cc(Cl)ccc4n3)nc3ccsc3c2=O)CC1 (centres undefined),29.3,9,76.3% (inactive),339
CCOc1ccc(CCNC(=O)c2cccc(-n3cnnn3)c2)cc1OCC,7.9,4.2,39.3% (active),237
Cn1c(SCC(=O)Nc2ccc3cn[nH]c3c2)nnc1-c1cccs1,12.5,17.2,146% (inactive),160
Cc1ccc(CONC(=O)c2cccc([N+](=O)[O-])c2)cc1,27.4,16.3,328% (inactive),576
O=C(O)c1ccc(N2C(=O)CC(SC(=Nc3ccccc3)Nc3ccccc3)C2=O)cc1 (centres undefined),19.3,18.5,276% (inactive),663
Cc1ccc(NC(=O)C2c3ccccc3Oc3ccccc32)c(C)c1,12.5,28.2,175% (inactive),230
S=c1sc2c(N3CCOCC3)ncnc2n1-c1ccccc1,9.4,12.2,206% (inactive),355
O=C(Nn1cnc2ccccc2c1=O)C1CCCCC1,29.6,14.2,212% (inactive),255
C[N+]1(C)CC2([N+](=O)[O-])CC=C(Oc3ccccc3)C([N+](=O)[O-])(C2)C1 (centres undefined),28.9,3.4,49.5% (active),485

SMILES,double positive events (at 7.7 µM) [%],double positive events [1] [%],percent response (vesicle binding) [1],"percent response (vesicle binding) (response, at 7.7 µM) [%]"
CCn1nc(C(=O)NCCc2ccc3c(c2)OCCO3)c2ccccc2c1=O,9.8,15.2,173% (inactive),148
NC(=O)CCS(=O)(=O)CCN1CCN(S(=O)(=O)c2ccc3c(c2)CCC3)CC1,17.1,7.7,43.5% (active),183
O=C(CN1C(=O)COc2ccc(S(=O)(=O)N3CCCC3)cc21)NC1CC1,21.1,16.7,459% (inactive),268
CCCOc1ccc(N2C(=O)CC(N(O)c3ccccc3)C2=O)cc1 (centres undefined),17.3,14.6,158% (inactive),254
NC(=S)N/N=C/c1ccccc1OCCSc1ccc(Cl)cc1,7,28,262% (inactive),76.6
CCOc1ccc(CCNC(=O)CCS(=O)(=O)c2ccc(C)cc2)cc1OCC,12.8,11.7,215% (inactive),177
COc1ccc(CN2C(=O)C(C)Nc3ncnc(N4CCN(c5ccccn5)CC4)c32)cc1 (centres undefined),8.2,4.1,33.1% (active),235
Cc1cc(C)c(/C=N/NC(N)=O)c(C)c1/C=N/NC(N)=O,38.1,18.6,240% (inactive),428
COc1ccc(-c2cc(CNS(=O)(=O)c3ccc(NC(C)=O)cc3)on2)cc1,23.7,2.2,18.8% (active),277
COc1cc(F)c(C2=CC(=O)C[C@H](c3ccc(F)cc3)C2)cc1F,24.2,13.4,170% (inactive),320
COc1cc2ccccc2cc1C(=O)NC1CCCCC1,11.7,19,121% (inactive),368
COc1ccc(C(=O)CSc2nnc(CNC(=O)c3ccc(OC)c(OC)c3)n2C)cc1,7.6,15.6,136% (inactive),300
O=C(CC1=NCCNC(c2ccccc2)C1)c1ccccc1O (centres undefined),6.2,1.7,65.1% (inactive),316
CCN1CCN(c2ccc(S(=O)(=O)N3CCCCC3)cc2NC(=O)c2cccc(C)c2[N+](=O)[O-])CC1,31.1,37.1,238% (inactive),406
COc1ccccc1CNC(=O)c1ccc(N(C)S(=O)(=O)c2ccc(C)cc2)cc1,17.5,5.4,41.2% (active),152
O=C(c1ccco1)N1CCN(C(c2ccccc2Cl)c2nnnn2Cc2ccco2)CC1 (centres undefined),15.1,6.3,40.7% (active),456
CC(=O)Nc1ccc(S(=O)(=O)NC2CCSc3ccccc32)cc1 (centres undefined),13.6,10.4,146% (inactive),238
COc1ccc(CCCC(=O)NC(C)c2ccccc2)cc1 (centres undefined),12.2,15.2,93.8% (inactive),104
Cc1ccc(-n2ncc3c(N4CCCC(C)C4)ncnc32)c(C)c1 (centres undefined),15.4,13.3,312% (inactive),283
